Source: PubChem BioAssay
miR122 inh – raises miR-122 sensor activity in Huh7 cells. activation, % at 12.5 µM. Huh7 psiCHECK-miR122 Renilla luciferase sensor, 48 h. 340,000 tested, 0.14% active;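 active means mean activation of 30% or more, with every replicate also reaching 30%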;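 further: higher luciferase signal means stronger suppression of miR-122 activity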
Each line names hits and unclear results; the compound was inactive in the other large screens. The entries come from a sample that favours hits as a whole.

CCCNC(=O)N(C)C[C@H]1Oc2ncc(C#CCC(C)C)cc2C(=O)N([C@@H](C)CO)C[C@H]1C	none
C[C@H]1CN([C@@H](C)CO)S(=O)(=O)c2ccc(-c3ccccc3)cc2O[C@@H]1CN(C)C(=O)CC1CC1	none
COc1ccc(S(=O)(=O)Nc2ccc(C(F)(F)F)cc2)cc1OC	none
O=C(C1CCCCC1)N1[C@H](CO)[C@@H]2c3ccccc3N(S(=O)(=O)c3ccccc3)C[C@@H]21	none
O=C1CC(Sc2nnnn2-c2ccccc2)C(=O)N1c1cccc(Cl)c1 (stereo not given)	miR122 inh 51.9
COc1cccc(CNC(=O)C[C@H]2CC[C@@H]3[C@@H](COc4ccc(NC(C)=O)cc4C(=O)N3C)O2)c1	miR122 inh 53.3
O=C(Nc1ccccc1)N1C[C@H]2[C@@H](c3ccccc31)[C@@H](CO)N2C(=O)c1ccccn1	none
Cc1ccc(C)c(CSc2nnc(-c3cccnc3)o2)c1	none
C[C@@H]1CN([C@H](C)CO)C(=O)c2cc(C#CCc3ccccc3)cnc2O[C@H]1CN(C)C(=O)C1CCCCC1	none
C[C@@H]1CN([C@H](C)CO)C(=O)c2cc(C#CC3CC3)cnc2O[C@H]1CN(C)C	none
c1ccc(CCCNCCCn2cnc3c(OCc4ccccc4)ncnc32)cc1	miR122 inh 33.5
CC#CCCCC(=O)Nc1ccccc1C(=O)O	miR122 inh 32
C[C@H](CO)N1C[C@H](C)[C@H](CN(C)CC2CCOCC2)Oc2ncc(Br)cc2C1=O	none
COc1ccccc1C#Cc1ccc2c(c1)O[C@H](CN(C)Cc1cccnc1)[C@H](C)CN([C@@H](C)CO)S2(=O)=O	miR122 inh 39
COc1ccccc1C#Cc1ccc2c(c1)O[C@@H](CN(C)Cc1cncnc1)[C@@H](C)CN([C@H](C)CO)S2(=O)=O	none
C[C@H](CO)N1C[C@H](C)[C@H](CN(C)C(=O)NC2CCCCC2)Oc2ncc(-c3cccc(C(F)(F)F)c3)cc2C1=O	miR122 inh 33
COCC#Cc1cnc2c(c1)C(=O)N([C@H](C)CO)C[C@H](C)[C@@H](CN(C)C(=O)Nc1ccc(OC)cc1)O2	none
CCC(=O)N(C)C[C@@H]1Oc2ncc(C#C[C@@H](C)O)cc2C(=O)N([C@H](C)CO)C[C@@H]1C	none
O=C(Nc1ccc(F)cc1)N1C[C@H]2[C@@H](c3ccccc31)[C@H](CO)N2C(=O)c1ccncc1	miR122 inh 50.0
COc1ccc(S(=O)(=O)N(C)C[C@H]2Oc3ccc(NC(=O)Nc4ccc(C(F)(F)F)cc4)cc3C(=O)N([C@H](C)CO)C[C@H]2C)cc1	none
Cc1cc(S(=O)(=O)N(Cc2ccccc2F)C2CC2)ccc1-n1cnnn1	none
C[C@@H]1CN([C@@H](C)CO)C(=O)c2cc(C3=CCCC3)cnc2O[C@@H]1CN(C)C(=O)C1CCCCC1	none
O=C(O/N=C1\CCS(=O)(=O)c2sccc21)c1ccccc1	none
C[C@H]1CN([C@@H](C)CO)C(=O)c2cc(/C=C/c3ccccc3)cnc2O[C@H]1CN(C)C(=O)c1cccc(F)c1	none
C[C@H](CO)N1C[C@H](C)[C@H](CN(C)S(=O)(=O)c2ccc(F)cc2)Oc2ncc(C#CC3(O)CCCC3)cc2C1=O	none
Cc1sc2ncn(CC(=O)N(CC(=O)NC3CCCC3)Cc3cccs3)c(=O)c2c1C	none
C/C=C/c1ccc2c(c1)O[C@H](CN(C)C(=O)c1ccc3c(c1)OCO3)[C@@H](C)CN([C@@H](C)CO)S2(=O)=O	none
CCC1=Nc2cc(C(=O)NCc3ccco3)ccc2Sc2ccc(C)cc21	none
C[C@H]1CN([C@@H](C)CO)S(=O)(=O)c2ccc(C#Cc3ccccn3)cc2O[C@@H]1CN(C)Cc1cccc(F)c1	none
C[C@@H]1CN([C@H](C)CO)C(=O)c2cccc(NS(C)(=O)=O)c2O[C@H]1CN(C)Cc1ccc(C(F)(F)F)cc1	none
C[C@H](CO)N1C[C@H](C)[C@H](CN(C)Cc2cncnc2)Oc2ncc(-c3cncnc3)cc2C1=O	none
O=C(c1cccc(F)c1)N1C[C@H]2[C@@H](c3ccccc31)[C@@H](CO)N2C(=O)c1ccc(F)cc1	none
C[C@H]1CN([C@@H](C)CO)C(=O)c2cc(-c3cncnc3)cnc2O[C@@H]1CN(C)Cc1cncnc1	none
Cc1ccc(S(=O)(=O)Nc2ccc3c(c2)C(=O)N([C@@H](C)CO)C[C@H](C)[C@H](CN(C)C(=O)Nc2ccc(F)cc2)OCCCC[C@@H](C)O3)cc1	none
C[C@@H]1CN([C@H](C)CO)C(=O)c2cccc(NS(=O)(=O)c3cccs3)c2O[C@H]1CN(C)Cc1ccc(C(F)(F)F)cc1	none
Clc1ccc(CSc2nnc(-c3ccncc3)o2)c(Cl)c1	miR122 inh 32.8
COc1ccc(S(=O)(=O)Nc2ccc(S(=O)(=O)N3CCCCC3)cc2)cc1C	none
CN1C(=O)c2cc(NC(=O)c3cccc(F)c3)ccc2OC[C@H]2O[C@H](CC(=O)N3CCc4ccccc4C3)CC[C@H]21	miR122 inh 36.7
CO[C@H]1CN(C)C(=O)c2cc(NC(=O)c3nc4ccccc4s3)ccc2OC[C@@H](C)N(Cc2ccncc2)C[C@@H]1C	none
COc1cccc(NC(=O)N(C)C[C@H]2Oc3cc(C#Cc4ccccc4)ccc3S(=O)(=O)N([C@H](C)CO)C[C@@H]2C)c1	none
Cc1ccc(NC(=O)C(=O)c2c(-c3ccccc3)cc3ccccn23)cc1S(=O)(=O)N1CCOCC1	none
C[C@@H]1CN([C@H](C)CO)C(=O)c2cc(-c3cncnc3)cnc2O[C@H]1CN(C)Cc1cncnc1	none
